Most compounds without a hit are left out; they make up all but 2.1% or so of the library.
aSyn yeast inh = qHTS of alpha-syn Inhibitors; Potency, µM (top dose mostly 46.1 µM), for the others: top-dose growth rescue (activation), hits mostly activators; Yeast expressing alpha-synuclein, growth rescue, BacTiter-Glo, 24 h; hit rate 0.14% among 370,000; note: % of control where 0% means no effect; nearly all actives have a fitted effect of over 65% in size
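Rescue of yeast growth: cells expressing toxic alpha-synuclein, induced in galactose at OD600 0.02, incubated with compound 24 h at 30 C. ATP luminescence quantified growth; inhibitors of toxicity appear as activators.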
FUS yeast rescue = qHTS for Suppressors of FUS Proteinopathy: Primary screen using FUS-linked yeast assay; AID 1347120, 2019; Potency, µM (series often up to 76.6 µM), actives largely listed as activators; hit rate 0.24% among 390,000; S. cerevisiae FUS-expressing, growth rescue, OD600, 24 h;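 note: plate controls were DMSO vehicle for no effect and reference control for full effect; nearly all actives have a fitted effect of over 55% in size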
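Yeast FUS proteinopathy model; galactose-induced FUS (2%), starting OD 0.005. Cpds in dilution series, 24hr, 30C, 99% humidity. Abs 600 nm growth. Pos ctrl CP55940 (top 92uM final); neg ctrl DMSO.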
Abeta rescue = qHTS for compounds that reverse cellular toxicity of Amyloid beta (A-beta) peptide in yeast: Primary Screen | AID 1347071, 2019 | yeast expressing A-beta42, growth rescue, OD600, 48 h; response scale: 0% DMSO, 100% iron-clioquinol control | hit rate 0.063% among 410,000 | Potency, µM (highest dose often 46.1 µM), actives largely listed as activators; note: nearly all actives have a fitted effect of over 55% in size
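Yeast growth medium received pinned compounds, then yeast cells expressing toxic A-beta were added; plates incubated at 30 C for 48 hr. Growth read as absorbance at 600 nm, normalized to DMSO and equimolar FeCl3 plus clioquinol controls.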
TDP-43 yeast inh = qHTS of TDP-43 Inhibitors; TDP-43 expressing yeast growth rescue, BacTiter-Glo, 24 h; Potency, µM (highest dose often 46.1 µM), without a hit: top-dose growth rescue (activation), hits mostly activators; hit rate 1.8% among 410,000; AID 652104, 2013; note: % of control where 0% means no effect; nearly all actives have a fitted effect of over 50% in size
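Luminescence from BacTiter-Glo reports growth of TDP-43-expressing yeast after 24 hr at 30 deg C with compound. Cells were raffinose-pregrown to mid-log, then seeded in galactose medium at OD600=0.02.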
Numbers without * were called inactive; i = inactive; ? = inconclusive; . = not tested or not shown. Calls come from the whole dose curve; as a rule, active = well fitted curve in the direction sought with a large enough effect; inconclusive = small, poorly fitted or top-dose-only effect, or another doubt; inactive = no such curve, though single readings can be large; an effect the other way counts as inactive or inconclusive. Potency is the fitted concentration of half-maximal effect.

SMILES	aSyn yeast inh	FUS yeast rescue	Abeta rescue	TDP-43 yeast inh
CCOC(=O)CC(=O)CSc1nc(C)cc(C)c1C#N	4.6%	i	i	17.1%
Fc1ccc(C2=CC(c3ccco3)n3ncnc3N2)cc1 (stereo unspecified)	3.4%	.	i	?
COc1ccc(C=C(C(=O)c2ccccc2)c2ccccc2)cc1	1.2%	i	i	0.0%
CCOc1ccc(CC(=O)NCCc2sc(-c3cccc(F)c3)nc2C)cc1	.	i	i	?
COc1cccc(NC(=S)N(CCc2ccc(OC)c(OC)c2)Cc2ccccn2)c1	0.0%	i	i	.
Cc1cn([C@H]2C[C@H](O)[C@@H](CNCc3ccc4ncccc4c3)O2)c(=O)[nH]c1=O	1.8%	i	i	11.6%
CSC1=C(C#N)C(c2cccc(Br)c2)CC(=O)N1 (stereo unspecified)	-5.8%	i	i	-20.9%
CCCC1Cc2c(sc(N)c2C#N)CO1 (stereo unspecified)	4.8%	i	i	12.6µM*
COc1ccc(C(C)C)cc1S(=O)(=O)NCCc1c(C)[nH]c2c(Cl)cccc12	.	i	i	6.31µM*
O=c1ccc2ccccc2c2ccccc12	?	i	i	3.16µM*
Cc1cc(C(F)(F)F)n(-c2nc(C(=O)Nc3cccnc3)cs2)n1	9.4%	i	i	22.4µM*
N/C(=N\OC(=O)c1ccc(Cl)c([N+](=O)[O-])c1)c1ccccn1	-5.7%	i	i	15.8µM*
O=C(Oc1ccc(/C=N/O)cc1)c1ccccc1	-3.8%	i	i	11.2µM*
Cc1nc(SC(C(=O)c2ccccc2)c2ccccc2)nc2ccccc12 (stereo unspecified)	8.2%	.	i	21.8%
CC(=O)NC(c1ccccc1)c1nc(-c2ccc(C)c(C)c2)cs1 (stereo unspecified)	-7.7%	i	i	20µM*
CCCc1cc(=O)[nH]c(-n2[nH]c3c(c2=O)CCCC3)n1	25.1µM*	i	?	-18.6%
CCOc1ccc(CCN2C(=O)C(=O)N([C@@H](Cc3ccc(O)cc3)CN3CCC[C@H]3CN3C(=O)C(=O)NC[C@@H]3Cc3ccccc3)C[C@@H]2Cc2ccc(O)cc2)cc1	-0.6%	?	i	8.5%
CN(C)c1ccc(/C=C2\SC(N3CCCCC3)=NC2=O)cc1	-0.4%	i	i	22.4µM*
CCCCCCCn1c(NC(=O)CC)nc2ccccc21	?	i	22.4µM*	?
COc1ccc(-c2nc(C)c(CCNC(=O)c3ccco3)s2)cc1	-9.5%	i	i	15.8µM*
O=C(NC(=S)Nc1ccc(S(=O)(=O)N2CCCCC2)cc1)c1cccs1	8.7%	.	i	-7.3%
O=C(NC(=S)NNC(=O)c1cnccn1)c1ccc(Cl)cc1	5.01µM*	i	i	3.16µM*
CCN(CC)CCCNC(=O)C(C)n1nc(C)n2c(cc3occc32)c1=O (stereo unspecified)	.	i	i	7.5%
CCc1cccc2sc(N3CCN(C(=O)C4CC4)CC3)nc12	.	i	i	11.2µM*
Cc1ccc(O)c(C(=O)C=Cc2ccccc2)c1	?	.	i	12.6µM*
SMILES	aSyn yeast inh	FUS yeast rescue	Abeta rescue	TDP-43 yeast inh
Cc1cccc(N(CC(=O)NCCSCc2ccc(Cl)cc2)S(C)(=O)=O)c1C	.	i	?	15.8µM*
O=C(CCC(=O)N1CCN(C(=O)c2ccco2)CC1)c1ccc(F)cc1	-0.1%	i	i	-19.3%
Cc1ccc(CNC(=O)c2ccc(-c3nc(CN4CCc5ccccc54)c(C)o3)cc2)cc1	-0.4%	i	i	16.5%
CC1CCc2sc3nc(NCc4ccco4)n4ncnc4c3c2C1 (stereo unspecified)	0.0%	i	i	25.1µM*
CC(=O)NCCNc1nc2cc(-c3ccccc3C)sc2c(=O)n1C	0.2%	i	i	?
Cc1ccc(/C=C2/NC(=O)N(Cc3ccccc3F)C2=O)s1	-10.6%	i	i	16.9%
N#CC(C#N)=C1C=CC=CN1/C(=C\c1ccccc1)C(=O)c1cccs1	?	i	i	4.47µM*
Cc1cc(NS(=O)(=O)c2ccc(NC(=O)CSc3nnc(-c4cnccn4)n3-c3ccccc3)cc2)nc(C)n1	.	i	.	.
Cc1ccc(-c2nc(SCC(=O)c3c(N)n(C4CC4)c(=O)[nH]c3=O)n[nH]2)cc1	-0.3%	i	i	20.3%
COc1ccc2c(/C=N/Nc3ccc(C(=O)O)cc3)c[nH]c2c1	10.2%	?	i	3.2%
COc1ccc(C2C(C#N)=C(N)Oc3cc4c(cc32)OCO4)cc1 (stereo unspecified)	-7.6%	i	i	-14.4%
COC(=O)c1cc(C(=O)c2ccc(Cl)cc2Cl)cn1C	-5.4%	i	i	11.2µM*
Cc1cc(C)cc(NS(=O)(=O)c2cnc(Cl)c(Cl)c2)c1	14.6%	i	i	35.5µM*
CCCCn1nc(NC(=O)CC)c2cc3cc(OC)ccc3nc21	-0.4%	i	i	11.2µM*
Cc1cc(CNC(=O)c2cccnc2Cl)c2ccccc2n1	3.8%	i	i	1.3%
CCS(=O)(=O)c1ncc(Cl)c(C(=O)Nc2ccccc2)n1	.	i	i	11.2µM*
O=C(N=c1ccn(-c2nc3ccccc3nc2NS(=O)(=O)c2ccccc2)cc1)c1ccccc1Cl	-0.6%	25.1µM*	.	7.0%
Cc1ccc(S(=O)(=O)NCc2ccccc2C)cc1	0.0%	i	i	8.3%
Cc1ccc(-n2nnnc2-c2cccc(C)c2)cc1	0.0%	i	i	20µM*
OCCCn1c(C2CCCN2c2nc(-c3ccc(Cl)cc3)cs2)nc2cc(C(F)(F)F)ccc21 (stereo unspecified)	9.4%	?	i	?
COc1ccc(N=c2cc(-c3ccc(OC)cc3)oc3ccccc23)cc1	1.6%	.	i	18.5%
CCN1C(=O)[C@H]2[C@@H](c3ccc(-c4ccc(OC)cc4)cc3)N3CCC[C@@]3(C(=O)OC)[C@H]2C1=O	6.9%	28.2µM*	i	?
COc1ccc(C2Nc3ccc(NC(C)=O)cc3C(=O)N2Cc2ccccc2)cc1COc1ccc(NC(C)=O)cc1 (stereo unspecified)	2.7%	.	.	.
Cc1cnc(C(=O)Nc2ccc(C)c(S(=O)(=O)N3CCCCCC3)c2)cn1	7.1%	i	i	15.8µM*
Cc1cc(C)n2c(SCc3ccc(C#N)cc3)nnc2n1	0.4%	i	i	22.4µM*
CCN(CC)S(=O)(=O)c1cccc(NC(=O)CN(C)C2CCCCC2)c1	0.2%	i	i	-17.9%
CCCCN1C(=S)NC[C@@H]1Cc1cccc2ccccc12	5.5%	?	i	?
CC(C)c1ccc(CNc2ccc3c(c2)ncn3C)cc1	-12.5%	i	i	10.6%
COc1cccc(-c2cc3c(c4c2ccn4C)C2CCC3C2)c1 (stereo unspecified)	-8.8%	i	i	?
CCOC(=O)C1=CCN(S(=O)(=O)c2ccc(C)cc2)C1c1ccccc1 (stereo unspecified)	5.6%	i	i	13.0%

High-throughput results: PubChem BioAssay, National Center for Advancing Translational Sciences (NCATS)
